Not all results are given here.
aSyn UTR act: Activators via SNCA 5'UTR binding, MLPCN | activity score, % (tested at 7.5 µM), hits read low | alpha-synuclein 5'UTR reporter, activators screen | hit rate 7.1% among 300,000; in the data active = activity score below about -60%
Starred values were filed as active, the others as inactive.

SMILES | aSyn UTR act
O=C(Nc1nc2c(ccc3ccccc32)s1)c1ccco1 | -293*
CCOC(=O)c1ccc(N=Nc2c(C)c(C#N)c(O)[nH]c2=O)cc1 | -74*
Cc1ccc2nc(SCc3nc4ccccc4c(=O)[nH]3)[nH]c2c1 | -140*
CC1(C)Cc2nc3sc4c(SCC(=O)NCc5ccccc5)ncnc4c3cc2CO1 | 64
O=C(COc1ccc(F)cc1Br)N1CCc2ccccc21 | -86*
O=C(CSCc1ccc(F)cc1)Nc1ccc(F)cc1 | -76*
COc1cc2sc3ccc(-c4ccc5[nH]ccc5c4)cc3c(=O)c2cc1OC | -239*
Cn1cc(Br)c(C(=O)Nc2sc3c(c2C(N)=O)CCC3)n1 | -95*
COc1cc(CO)ccc1OCC(=O)Nc1ccc(Br)cc1 | -86*
COCCNC(=O)c1cc(-c2cccs2)on1 | -289*
Cc1ccccc1C(=O)O/N=C(\N)c1cccc([N+](=O)[O-])c1 | -275*
O=C(NCC1CCCO1)c1sc2cc(Cl)ccc2c1Cl (stereo not given) | -124*
CC(=O)N1CCN(c2ccc(NC(=O)c3cccc(Cl)c3)cc2)CC1 | -122*
O=C(N/N=C/c1ccc(OCc2ccccc2)cc1)c1cccs1 | -116*
Nc1nc(-c2ccccn2)nc(N)c1Cc1ccccc1F | -246*
Cc1ccc(C(=O)Nc2cnc3ccccc3c2)cc1 | 103
O=C(N/N=C/c1ccc[nH]1)c1sc2ccccc2c1Cl | -105*
CCCC(=O)N1CCN(c2ccc(NC(=O)c3ccc([N+](=O)[O-])o3)cc2Cl)CC1 | -118*
COc1ccccc1C(=O)Nc1ccc2c(c1)OCCO2 | -124*
COc1cc(/C=N/NC(=O)c2cccs2)ccc1OCc1ccccc1 | -105*
Cc1cc(C)n(-c2ccc(C(=O)OCc3ccccc3)cc2)n1 | -68*
Clc1c(CSc2nc3ccccc3o2)nc2sccn12 | -117*
Cn1cc(Cl)c(C(=O)Nc2nc3ccc([N+](=O)[O-])cc3s2)n1 | -68*
CCCCOC(=O)Nc1ccc(N2CCCCC2)cc1 | -158*
O=C1/C(=C/c2cccs2)SC(=S)N1CCC(=O)N1CCCCC1CCO (stereo not given) | -109*
SMILES | aSyn UTR act
CCOc1cccc(-c2nc3cc(C)ccc3o2)c1 | -153*
CC[n+]1c(/C=C2\Sc3ccccc3N2C)ccc2cccc(C)c21 | 116
O=C(c1ccc(F)cc1)n1ccc(-c2cnc(-c3ccccc3)s2)n1 | -124*
COc1ccc(CN2CCN(c3nc4ccccc4s3)CC2)cc1 | -69*
c1ccc(Cn2c(Sc3nnnn3-c3ccccc3)nnc2-c2ccccc2)cc1 | -74*
COC(=O)c1sc(NC(=S)NC(=O)c2ccccc2C)nc1C | -93*
COc1ccc(/C=C/c2nc(-c3ccccc3O)n[nH]2)cc1 | -74*
O=C(N/N=C/c1ccc(Cl)cc1Cl)c1cccc(F)c1 | -212*
O=C(Cn1cc(SCc2ccc(Cl)cc2)c2ccccc21)N1CCOCC1 | -90*
Cc1cc(NC(=O)CCCS(=O)(=O)c2nc(-c3cccs3)cc(C(F)(F)F)n2)no1 | -92*
Cc1ccc(-c2nc(NCCN3CCOCC3)c3ccccc3n2)cc1 | -138*
Cc1ccc(C(=O)Nc2nc(-c3cccnc3)cs2)o1 | -101*
CC(=O)Nc1ccc(N/C=C/C(=O)c2ccc(C)cc2)cc1 | -74*
NC(=O)c1ccccc1NC(=O)/C=C/c1ccc(Cl)cc1 | -110*
CN(C)CCCN(C(=O)c1cc(-c2cccs2)nc2ccccc12)c1nc2ccc(F)cc2s1 | 99
C=CCn1c2ccccc2c(=O)c2cc(C#CC3(O)CCCCC3)ccc21 | -170*
CN(C)c1ccc(/C=C/c2nnnn2-c2ccccc2)cc1 | -157*
CC(C)N(C(=O)CSc1ncnc2sc(-c3ccccc3)cc12)C(C)C | -88*
CCOC(=O)c1cnc2ccc(Cl)cc2c1N1CCN(C)CC1 | -97*
Cc1cc(OCCN2CCOCC2)ccc1Cl | -76*
COc1cccc2c1C(=O)c1c(O)c3c(c(O)c1C2=O)C[C@@](O)(C(=O)CO)C[C@@H]3O[C@H]1C[C@H](N)[C@H](O)[C@H](C)O1 | 109
COc1cc(-c2cc(=O)c3c(O)c(OC)c(OC)c(O)c3o2)ccc1O | 87
COCC(C)NC(=O)CCc1nnc(C2(c3ccc(Cl)cc3)CCC2)o1 (stereo not given) | -81*
COc1ccc(/C=N/c2c(-c3ccco3)nc3ccccn23)cc1OC | -64*
CCN1CCN(c2ccc(NC(=O)c3ccccc3F)cc2Cl)CC1 | -136*
SMILES | aSyn UTR act
Cc1ccc(CSc2nnc(SCC(=O)N/N=C/c3ccccc3OCC(=O)O)s2)cc1 | 62
Cc1cc(-c2nnc(SCC(=O)Nc3ccccc3C(F)(F)F)o2)c(C)n1-c1ccccc1 | -69*
S=C(Nc1ccc(Br)cc1)NC1CCCC1 | -124*
CCC(C)C(=O)N1CCc2cc(-c3csc(N)n3)ccc21 (stereo not given) | -172*
CCOC(=O)c1ccc(-c2ccc3[nH]c4ccccc4c(=O)c3c2)cc1F | -81*
O=C(Nc1ccccc1C(F)(F)F)c1cc(-c2cccc(O)c2)on1 | -142*
CCCC12CN3CCN(CC(C3)/C1=N\NC(=O)c1ccccc1N)C2 | -76*
N#Cc1ccc(/C=C(\C(=O)C(=O)O)c2ccc3ccccc3n2)cc1 | -76*
COc1cccc(/C=C/C(=O)Nc2cccc(C(C)=O)c2)c1OC | -126*
O=C(c1ccco1)N1CCN(c2ncnc3c(-c4ccccc4)nsc23)CC1 | -106*
CCCCNc1cnn(-c2ccccc2)c(=O)c1Cl | -74*
Cc1ccccc1-c1nnc(-c2ccccc2)o1 | -138*
O=C1c2ccccc2-c2nc3ccccc3cc21 | -114*
COc1ccc(/C=N/NC(=O)Cc2cccs2)cc1 | -70*
C(=N\Nc1nc2ccccc2s1)/c1ccc2c(c1)OCO2 | -190*
Clc1ccccc1/C=C/c1nc(-c2ccccn2)no1 | 104
Fc1cc(F)cc(NC(=S)N2CCC(c3ccccc3)C2)c1 (stereo not given) | -99*
Cn1c(=O)oc2cc(NC(=O)CCl)ccc21 | -107*
Cc1nnc2n(c1=O)N=C(c1ccc(Cl)cc1)CS2 | -93*
COc1ccc2oc(C(=O)c3ccccc3)c(N)c2c1 | -174*
Cc1nn(-c2ccccc2)c2c1C(O)n1c(nc3ccccc31)S2 (stereo not given) | -67*
COC(=O)c1ccccc1NC(=O)c1ccc(-c2ccc(Br)cc2)o1 | -106*
CCN(CC)c1ccc(/C=N/NC(=S)NC)c(O)c1 | -94*
Cc1ccc(NC(=O)C2CCCN(c3ncccn3)C2)cc1C (stereo not given) | -125*
O=C(CSc1nnnn1-c1ccccc1)NC(=O)Nc1ccc2c(c1)OCCO2 | -86*
SMILES | aSyn UTR act
COCc1nc2oc3ccc(C)cc3c(=O)c2cc1C(=O)OC | -270*
CC(/C=N/NC(=O)Cc1cccn1C)=C\c1ccccc1 | -118*
Cc1nnc(-c2ccccc2)c(=O)n1/N=C/c1c(O)ccc2ccccc12 | 83
COc1ccc(-c2coc3cc(O)ccc3c2=O)cc1OC | -66*
C=CCNc1nc(N)c([N+](=O)[O-])c(N2CCCCCC2)n1 | 69
Cc1cc(C)c(NC(=O)Nc2ccc3c(c2)OCO3)c(C)c1 | -71*
O=C(Nc1cccnc1Cl)c1cc(-c2ccc(F)cc2)on1 | -74*
COc1cccc(NC(=S)Nc2cccc3ccccc23)c1 | -70*
NC1=NC2=C(CCCC2)C2(CCCCC2)S1 | 77
Cc1ccc(C(=O)CSc2nnc(C(C)C)n2C)cc1C | -75*
CCOc1ccc(C2C(C(=O)c3ccc(C)o3)=C(O)C(=O)N2c2nc(C)c(C(=O)OC)s2)cc1 (stereo not given) | -92*
CCOC(=O)c1cnn2c(C)cc(-c3ccccc3)nc12 | -120*
CCC1CCCCN1C(=O)c1ccc([N+](=O)[O-])o1 (stereo not given) | -79*
CC1CCN(c2ccc(C(=O)NCCc3ccccc3)cn2)CC1 | -105*

High-throughput results: PubChem BioAssay, Broad Institute
